High-throughput results as filed in PubChem BioAssay.
NPR1 antag: Natriuretic polypeptide receptor (hNpr1) antagonism - Primary qHTS; AID 1347048, 2019; 76,000 tested, 1.6% active; HEK293 hNpr1 GloSensor cGMP, ANP-stimulated luminescence; Atrial natriuretic peptide receptor 1 (Homo sapiens), P16066; Potency, µM (doses to about 46.3 µM), actives largely listed as inhibitors; calls by dose curve; also: nearly all actives have a fitted effect of over 60% in size
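Compound pre-incubated 30 min at room temperature on GloSensor-loaded HEK293 cells stably carrying hNpr1 and the pGS-40F cGMP biosensor. Stimulation uses hNppA at 0.1 nM final; luminescence is taken at baseline and 20 min post-agonist.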
Luciferase inh: Firefly luciferase inhibition profiling of diverse chemical library using quantitative high-throughput screening | AID 1347043, 2019 | 76,000 tested, 2.5% active | Potency, µM (top dose mostly 115 µM), actives largely listed as inhibitors | Luciferin 4-monooxygenase (Photinus pyralis), P08659 | purified P. pyralis luciferase, luminescence, biochemical; also: nearly all actives have a fitted effect of over 65% in size
Target sequence (P08659 whole entry, looked up): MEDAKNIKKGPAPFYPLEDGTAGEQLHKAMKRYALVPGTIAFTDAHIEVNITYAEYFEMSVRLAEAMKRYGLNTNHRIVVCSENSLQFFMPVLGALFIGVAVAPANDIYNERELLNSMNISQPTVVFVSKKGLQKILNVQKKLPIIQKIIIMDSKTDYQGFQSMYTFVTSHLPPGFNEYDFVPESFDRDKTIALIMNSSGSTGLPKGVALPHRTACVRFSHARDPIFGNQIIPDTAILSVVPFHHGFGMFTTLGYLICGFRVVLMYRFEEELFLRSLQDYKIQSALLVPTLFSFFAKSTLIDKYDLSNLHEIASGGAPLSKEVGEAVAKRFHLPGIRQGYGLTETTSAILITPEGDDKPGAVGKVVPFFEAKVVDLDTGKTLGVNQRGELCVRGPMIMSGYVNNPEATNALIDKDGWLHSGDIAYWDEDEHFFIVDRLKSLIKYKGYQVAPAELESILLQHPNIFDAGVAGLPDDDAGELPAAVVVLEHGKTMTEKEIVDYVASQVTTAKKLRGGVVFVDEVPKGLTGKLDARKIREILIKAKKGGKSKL
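Luminescence read by CCD imaging after purified firefly luciferase (10nM final) was added to substrate buffer holding 10uM D-luciferin and 10uM ATP, pH 7.5, pre-dosed with compound.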
NIH3T3 tox: Cytotoxic Profiling in NIH 3T3 Cell Line of Diverse Libraries Using Quantitative High-Throughput Screening; NIH 3T3 viability, CellTiter-Glo ATP luminescence, 48-72 h; Potency, µM (series often up to 96.7 µM), actives largely listed as inhibitors; 94,000 tested, 4.3% active; also: nearly all actives have a fitted effect of over 55% in size
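Viability of NIH 3T3 cells after 48 or 72 hr compound treatment at 37 °C was assessed by CellTiter-Glo, with luminescence imaged following a 10 min room-temperature step.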
HEK293 tox: Cytotoxic Profiling in HEK 293 Cell Line of Diverse Libraries Using Quantitative High-Throughput Screening; HEK 293 viability, ATP luminescence (CellTiter-Glo), 48-72 h; Potency, µM (top dose mostly 115 µM), hits mostly inhibitors; 94,000 tested, 6.6% active; AID 1345083, 2018; also: nearly all actives have a fitted effect of over 60% in size
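HEK 293 seeded at 250 cells/well receive compound via pintool. After 48 or 72 hr at 37 degree Celsius, 5% CO2 and 95% humidity, CellTiter-Glo is dispensed and luminescence read following 10 min at room temperature.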
A number is an active result; n = inactive; u = inconclusive; x = no result given. This is a sample that favours compounds with a hit; in the whole collection about 11% have one here. Unless noted, calls follow the shape of the dose curve; as a rule, active = well fitted curve in the direction sought with a large enough effect; inconclusive = small, poorly fitted or top-dose-only effect, or another doubt; inactive = no such curve, though single readings can be large; an effect the other way counts as inactive or inconclusive.

SMILES | NPR1 antag | Luciferase inh | NIH3T3 tox | HEK293 tox
O=C(c1ccc(-c2ccco2)cc1)N1CCOc2ccc(CN3CCN(c4ccccn4)CC3)cc2C1 | n | n | n | n
COc1ccc(-c2ccc3ncc(Nc4ccc(C(N)=O)cc4)n3n2)cc1OC | n | n | 17.8µM | u
COc1ncccc1-c1cnc2[nH]cc(CC(=O)Nc3ccn(C)n3)c2c1 | n | n | u | u
COc1ccc(OC)c(CN2CCNc3cnc(Nc4ccccc4)cc3C2)c1 | n | n | u | 70.8µM
O=C(c1cccc2[nH]ccc12)N1CCC(n2cc(-c3nc(-c4ccccc4)no3)nn2)CC1 | u | n | u | 28µM
COc1cccc(C(=O)N2CCCN(c3ccnc4ccnn34)CC2)c1 | x | x | n | n
Cc1ccc(C)c(NC(=O)Cn2c(N3CCC(C)CC3)nc(C)cc2=O)c1 | n | n | u | 28.2µM
CN(C)CCCOCC1(C)COc2ccc(C(=O)N3CCOCC3)cc2N1 (centres undefined) | n | n | u | n
O=C(c1ccccc1F)N1CCC(C(=O)N2CCCC(c3nc4ccncc4[nH]3)C2)CC1 (centres undefined) | x | x | n | n
O=C(c1cn(Cc2ccccc2F)nn1)N1CCC(O)(c2cccc(C(F)(F)F)c2)CC1 | n | n | u | u
O=C(C1CCCN1C(=O)c1ccc(F)cc1)N1CCC(c2ccccc2)CC1 (centres undefined) | x | x | n | u
Cc1ccc(C)c(C(=O)N2CCN(C(=O)c3nnn4c3COC(c3ccc(Cl)cc3)C4)CC2)c1 (centres undefined) | u | n | u | 45µM
COc1ccc2cc1Nc1ccc(cc1)C[C@H](NCc1cccc(O)c1)C(=O)N(C)[C@@H](C(=O)Nc1ccccc1)C2 | n | n | u | u
COC1CCN(c2cc(-c3cccnc3)nc3c(C)noc23)CC1 | n | n | u | n
O=C1NC2(CCN(Cc3ccc(C(F)(F)F)cc3)CC2)COc2ccccc21 | n | n | n | u
COC(=O)[C@@H]1Cc2c([nH]c3ccccc23)[C@H]2C[C@@H](NCCNC(C)=O)C[C@@H](c3ccccc3F)N21 | n | u | 79.4µM | u
Cc1cc(C)cc(-c2ccc(CN3CCCC(NC(=O)c4cccc(Cl)c4)C3)cc2)c1 (centres undefined) | x | x | u | 40µM
Cc1nn(-c2ccccc2)c(C)c1[C@@H]1C=C[C@@H](NC(=O)c2ccco2)C1 | 35.5µM | n | u | u
O=C(Nc1cccc(-c2ccc(N3CCOCC3)nn2)c1)Nc1cc(Cl)ccc1Cl | n | 1µM | n | n
O=C(C1CCCC1)N1CCc2nc(-c3ccccc3)nc(-c3ccc(Cl)cc3)c2C1 | n | n | u | 35µM
CCCCn1c(=O)c(C(=O)NCC2CC2)nc2cccnc21 | x | x | u | n
CCNC(=O)c1coc(COc2ccc3c(c2)C(c2cccc(C)c2)N(C(=O)C2CC2)CC3)n1 (centres undefined) | u | n | u | u
Cc1nc(C(=O)N2CCCC(c3[nH]ncc3Cc3ccccc3)C2)cs1 (centres undefined) | n | n | u | u
O=C(NC1CCCCC1)N[C@H]1[C@H](O)[C@@H](N2CCC(Cc3ccccc3)CC2)[C@@H]2OC[C@H]1O2 | n | n | u | u
CCCCn1c(=O)c(C(=O)N2CCN(C(=O)NC3CCCC3)CC2)nc2cccnc21 | x | x | n | n
SMILES | NPR1 antag | Luciferase inh | NIH3T3 tox | HEK293 tox
CCc1ccc(N2CC(c3noc(C4(c5ccc(OC)cc5)CC4)n3)CC2=O)cc1 (centres undefined) | u | n | u | 44.7µM
c1cncc(Nc2cc3c(cn2)CN(Cc2ccc4[nH]ccc4c2)CCN3)c1 | n | 39.8µM | u | 89.1µM
COc1ccc(CN2Cc3[nH]cnc3C[C@H]2C(=O)NCc2ccc(C#N)cc2)c2ccccc12 | n | n | 79.4µM | u
Clc1ccccc1C1Cn2cnc(-c3nc(-c4ccccn4)no3)c2CO1 (centres undefined) | n | 25.1µM | u | u
CN(Cc1cccc(C(F)(F)F)c1)C(=O)c1cccc(Cl)c1 | n | n | u | 100µM
Cc1c(CN2CCCC(C(=O)Nc3cccc(-c4cc5ccccc5[nH]4)c3)C2)cnn1C (centres undefined) | n | n | 8.9µM | 20µM
O=C(NCc1ccc2c(c1)OCO2)c1cc(-c2cc(Cl)cc(Cl)c2)c2cccn2n1 | x | x | n | u
CC1Oc2ccc(NC(=O)c3ccccc3Cl)cc2CN(Cc2ccccc2F)C1=O (centres undefined) | n | n | u | u
Cc1cc(=O)n(CC(=O)Nc2ccc(C(C)C)cc2)c(N2CCc3ccccc3C2)n1 | n | n | 25.1µM | u
Cc1nn(-c2ccccc2)c2c1C(C(C)C)N(C1CCN(C(=O)C3CCCC3)CC1)C2=O (centres undefined) | x | x | u | n
COc1ccc(CNC(=O)C2CCCN2Cc2ccc(-c3cccc(OC)c3)cc2)cc1 (centres undefined) | x | x | 40µM | 32µM
COC1CCCN(c2cc(-c3cccnc3)nc3c(C)noc23)C1 (centres undefined) | n | n | 35µM | u
CC(C)(C)c1nc(C(=O)NCCc2ccc(Cl)cc2)n2ccccc12 | x | x | u | n
Cc1ccc(-c2ncc(NC(=O)c3ccc(F)c(F)c3)cn2)cc1 | n | n | n | n
Cc1ccccc1C(=O)N1CCC(N2C(=O)c3c(c(C)nn3-c3ccccc3)C2C(C)C)CC1 (centres undefined) | x | x | u | 40µM
c1cncc(-c2cnc3n[nH]c(-c4ccc5c(c4)OCO5)c3n2)c1 | n | n | u | 28µM
CNC(=O)CCn1ncc2cc(OCc3ccccc3-c3ccccc3F)ccc21 | n | u | 79µM | 100µM
COC(=O)[C@@H]1Cc2c([nH]c3ccccc23)[C@H]2C[C@@H](N3CCOCC3)C[C@@H](c3ccc(F)cc3)N21 | n | n | u | u
CCCCCNC(=O)CNC(=O)c1cccc(-c2ccsc2)c1 | x | x | n | n
CN(C(=O)c1ccc(C(F)(F)F)cc1)C1CCCc2ccccc21 (centres undefined) | n | u | 50.1µM | u
CC1=C[C@@H](CNCc2cccnc2)[C@H](C(C)C)C[C@H]1Cc1nnc(-c2ccc(N(C)C)cc2)o1 | u | n | u | 17.8µM
CC(=O)N1Cc2ccccc2CC2(CCN(CCc3ccccc3)C2)C1 (centres undefined) | x | x | n | u
COC(=O)N(C)Cc1cccc(N2CCN([S+](=O)([O-])c3c(Cl)cccc3Cl)CC2)c1F | x | x | u | 14µM
CC1=C(C(=O)OC(C)(C)C)C(c2ccccc2)N2C(CC(=O)NCc3ccco3)=CSC2=N1 (centres undefined) | n | n | u | u
O=C(Cc1ccc(F)cc1)N1CCCC2(CNc3ncccc3[S+](=O)([O-])N2)C1 (centres undefined) | x | x | n | n
CCN1c2cc(C(=O)Nc3cc(C)cc(C)c3)ccc2C(=O)N2CCCC21 (centres undefined) | n | n | u | u
Cc1ccc(-c2cc(C(=O)NCC(F)(F)F)c3cnn(C)c3n2)c(C)c1 | x | x | n | u
COc1cc(C(=O)N2CCN(c3cc(-c4ccc(Cl)cc4)[nH]n3)CC2)cc(OC)c1OC | u | n | 25.1µM | u
